Results on five compounds are retold here after PubChem BioAssay (NCATS).

Assay [1] can be described thus: Viability qHTS for spleen associated tyrosine kinase inhibitor (SYKi) naive MV4-11 cells (AID 1963823). Further: nearly all actives have a fitted effect of over 40% in size. The settings on record: MV4-11 AML viability, CellTiter-Glo luminescence, 72 h; series mostly up to 45 µM. The procedure, abridged:
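CellTiter-Glo luminescence, 10 min room-temperature incubation, gave viability. Cells: naive MV4-11 (500/well), treated 72 hr at 37 C, 5% CO2.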

A short description of assay [2]: Viability qHTS for spleen associated tyrosine kinase inhibitor (SYKi) drug resistant MV4-11 cells (AID 1963824). Further: nearly all actives have a fitted effect of over 35% in size. The settings on record: SYKi-resistant MV4-11 viability, CellTiter-Glo, 72 h; series mostly up to 45 µM. An outline of the steps:
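CellTiter-Glo luminescence, read 10 min after reagent addition, reports viability after a 72 hr compound exposure. Cells are an MV4-11 line made resistant to SYK inhibition, seeded at 500 per well onto compound-containing plates.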

Assay [3] can be described thus: Cellular viability qHTS for adrenocortical cancer (ACC) cell line SW-13 (AID 1963989). Further: nearly all actives have a fitted effect of over 65% in size.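 On activity (max response): cells grown in serum-free medium with ITS supplement; on the % scale 0 is the no-effect control and ±100 the full control effect.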 The note with it: SW-13 ACC cells viability, CellTiter-Glo, 48 h; activity (max response): stronger effect = lower value. An outline of the steps: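 48 h treatment, SW-13 in ITS/DMEM serum-free; doses up to 46 uM; readout CellTiter-Glo luminescence; curve fit four-parameter logistic.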
Assay [4] is described as follows: Cellular viability qHTS for adrenocortical cancer (ACC) cell line NCI-H295R (AID 1963990). Further: nearly all actives have a fitted effect of over 60% in size. The note with it: CellTiter-Glo ATP luminescence, 48 h; series mostly up to 46.1 µM. The procedure, abridged: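 Compound titrations (up to 46 uM final) are applied to NCI-H295R cultures for 48 h at 37C. Viable cell number is estimated by CellTiter-Glo signal, normalised to DMSO and doxorubicin controls.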

Each structure is given as a SMILES string. “And” between values parts separate entries of the source, which are not always exact repeats. Equal values may be shown once. Inconclusive results are not listed. Values without a mark were called inactive. The source made the active and inactive calls. The call rests on the fitted dose curve; in most records, active means well fitted curve in the direction sought with a large enough effect; inconclusive means small, poorly fitted or top-dose-only effect, or another doubt; inactive means no such curve, though single readings can be large; an effect the other way counts as inactive or inconclusive.
Potency means the concentration at half of the fitted maximal effect.

Take `O=c1cc[nH]c(=O)[nH]1`: the Potency result in assay [1], in assay [2] and in assay [4] was “inactive” each time. For the same compound, in assay [3], the activity (max response) was 7.94%.
In the case of `CCCCOC(=O)NS(=O)(=O)c1sc(CC(C)C)cc1-c1ccc(Cn2ccnc2)cc1`, the Potency was 14.8 µM (active) in assay [1], 14.8 µM (active) in assay [2], 28.2 µM (active) in assay [3] and 25.1 µM (active) in assay [4].
Turning to `CC(=O)OCC(=O)[C@@]1(O)CC[C@H]2[C@@H]3CCC4=CC(=O)CC[C@]4(C)[C@H]3C(=O)C[C@@]21C`, the Potency result in assay [1], in assay [2] and in assay [4] was “inactive” in each case. Also, in assay [3], the activity (max response) was -12.6% and -6.75%.
With `CNCCn1c(=O)c2cc(OC)c(OC)cc2c2cnc3cc4c(cc3c21)OCO4`, the Potency in assay [1] is 0.0152 µM (active); in assay [2], 0.0121 µM (active); in assay [3], 0.0422 µM (active); in assay [4], 0.596 µM (active).
On to `Cc1cccc(C)c1NC(=O)c1ccc(N)cc1`, for which the Potency entry in assay [1], in assay [2] and in assay [4] was “inactive” throughout. The activity (max response) in assay [3] was 6.32%.
